This is an account of results in PubChem BioAssay AID2314 (National Center for Advancing Translational Sciences (NCATS), 2010).

Molecules are shown by their SMILES. Screen size: about 300,000 compounds; about 37,000 (12%) were called active. Many of the other results were omitted from the sample, so actives are more common in it than they were. Unmarked numbers belong to inactive results. Cut-off read from the data, not from the text of the source: active = max response mostly above about 13% (no sharp cut-off); inactive = mostly below about 14%.

This assay can be described thus: Cycloheximide Counterscreen for Small Molecule Inhibitors of Shiga Toxin. Note: read at 38.3 µM for the half of the compounds with a filed dose; 0% is about no effect. Conditions: cell reporter, cycloheximide protein synthesis inhibition counterscreen; active compounds read high. (Counterscreens check selectivity or assay interference.)
Regarding `O=C(NCCc1ccccc1)C1CC1`, the max response was 13%.

In the case of `Cc1nnc(C)c2c(C)n(N)c(C)c12`, the max response was -2.66%.

For `O=C1CCC(C(=O)N2CCC(O)(c3ccccc3)CC2)CN1CCc1ccccc1` (stereo unspecified), the max response was -0.943%.

On to `COc1ccc(C(=O)CSc2nccc(=O)[nH]2)cc1`, for which the max response is 8.3%.

Consider `O=C(NCc1ccccc1Cl)c1ccc2c(=O)n(CC3CCCO3)c(=S)[nH]c2c1` (stereo unspecified), for which the max response is -1.12%.

Regarding `CC(O)c1ccc(OCCN(C)c2ccccn2)cc1` (stereo unspecified), the max response is 55.9% (active).

As for `CC(C)Oc1ccc(Oc2ccc(C(F)(F)F)cn2)cc1`, the max response is 10.2%.

Regarding `CC(C)(C)NC(=O)CSC(=Nc1ccccc1F)NC#N`, the max response is 27.7% (active).

Turning to `Cc1cc(C)nc(N/N=C/c2c(CO)cnc(C)c2O)n1`, the max response is -2.74%.

Consider `Cc1ccc(-c2csc(NC3OC(=O)c4ccccc43)n2)cc1` (stereo unspecified), for which the max response is 21.8% (active).

Turning to `COc1ccc(S(=O)(=O)N2CCN(C(=O)N(C)C)C2C)cc1` (stereo unspecified), the max response is -6.24%.

As to `COc1ccc(/C=C(\NC(=O)c2ccccc2)C(=O)NCCN2CCOCC2)cc1OC`, the max response was -1.94%.

On to `CCN(CC)S(=O)(=O)c1cccc(C(=O)Nc2ccccc2)c1`, for which the max response is 17.1% (active).

For the compound `O=c1cc(-c2ccc(O)cc2)oc2c([C@@H]3O[C@H](CO)[C@@H](O)[C@H](O)[C@H]3O)c(O)cc(O)c12`, the max response was -8.35%.

Turning to `CC(/C=N/NC(=O)c1cc(-c2ccc3ccccc3c2)n[nH]1)=C\c1ccco1`, the max response was 22.2% (active).

As to `CCc1ccc(-c2cc(C)no2)cc1S(=O)(=O)NCCc1ccc(S(N)(=O)=O)cc1`, the max response is -3.78%.

`COc1cc(NC(=O)c2ccc3c(c2)OCO3)ccc1NC(=O)c1cccs1`: the max response is 17.8% (active).

For `Cc1cc(C)c(S(=O)(=O)c2cc(F)ccc2C)c(=O)[nH]1`, the max response is 2.04%.

For the compound `CC(C)NS(=O)(=O)c1ccc(OCC(=O)NC2CCCCCC2)cc1`, the max response is 1.29%.

For `Cc1ccc(SCC(=O)c2sc(-c3ccccc3)nc2C)cc1`, the max response is -0.538%.

With `O=C(COc1ccc(-n2cnnn2)cc1)Nc1ccccc1Cl`, the max response was 9.71%.

On to `CCSc1nc(O)c(C(c2cccc(OC)c2)c2c(O)nc(SCC)[nH]c2=O)c(=O)[nH]1`, for which the max response is 4%.

Regarding `O=C(c1cccs1)N1CCN(C(=O)N2CCOCC2)CC1`, the max response is -2.36%.

With `CC1(C)COC(c2cccn2Cc2ccccc2Cl)=N1`, the max response was 2.16%.

`CCC1(CC)NC(=O)N(Cc2nc3ccccc3s2)C1=O`: the max response is 19.8% (active).

As to `CCc1c(C)nc(SCC(=O)NC2CCCC2)[nH]c1=O`, the max response was 4.69%.

Regarding `COc1ccc(-c2cc(C(=O)N(C)Cc3ccccc3)c3ccccc3n2)cc1`, the max response is 10.1%.

Consider `COc1ccc(NC(=O)CN2C(=O)CSC2=O)cc1`, for which the max response was -1.12%.

On to `CCOC(=O)C1C(c2ccc(O)cc2)NC(=O)NC1(O)C(F)(F)F` (stereo unspecified), for which the max response is -1.88%.

As to `Cn1c(=O)oc2cc(S(=O)(=O)NCCC(=O)NCc3ccccc3Cl)ccc21`, the max response was -6.54%.

As to `Cc1ccc(NC(=O)COC(=O)C2C3CC4OC(=O)C2C4C3)cc1Cl` (stereo unspecified), the max response is 6.04%.

As to `O=C(CCN1C(=O)c2ccccc2C1=O)NCCCn1ccnc1`, the max response is 4.07%.

Turning to `Cc1ccc(O)c(NC(=S)NC(=O)COc2ccc(Br)cc2)c1`, the max response was -1.57%.

Consider `S=c1[nH]nc(-c2cc(-c3ccsc3)n[nH]2)n1-c1ccccc1`, for which the max response is 6.52%.

In the case of `O=C(/C=C/c1ccc([N+](=O)[O-])o1)NNC(=O)c1ccc(F)cc1`, the max response was 71.2% (active).

In the case of `CCN(CC)CCCNC(=O)COc1ccc2oc3c(c2c1)CCCC3`, the max response is -5.99%.

As for `FC(F)(F)Oc1ccc(-c2cn3cccnc3n2)cc1`, the max response is 50.9% (active).

As to `Cc1c(C)c2ccc(OCC(=O)N3CCN(c4cccc(Cl)c4)CC3)cc2oc1=O`, the max response is -3.72%.

With `CCOc1ccccc1CNS(=O)(=O)c1cc(-c2cc(C)no2)ccc1C`, the max response was 5.17%.

With `Cc1c(C(C)(C)O)[nH]c2ccc(C#N)cc12`, the max response is 6.81%.

Turning to `O=C(NCCCN1CCOCC1)c1cc(-c2ccccc2F)no1`, the max response was 28% (active).

As for `CC(C)C(=O)N1c2ccccc2NC2=C(C(=O)CCC2)C1c1ccc(N(C)C)cc1` (stereo unspecified), the max response was 21.8% (active).

For `CCOc1ccc(NC(=O)CN2CCN(CC(=O)Nc3ccc(OC)cc3)CC2)cc1`, the max response is -1.52%.

As for `COC(=O)c1cc2occc2n1Cc1nc(-c2ccccc2C)oc1C`, the max response was -1.91%.

On to `O=C(CCc1ccccc1)NNc1ccc(F)cc1`, for which the max response was -0.637%.

In the case of `CCO[C@H]1OC(C(=O)NCc2ccccc2)=C[C@@H](c2coc3ccccc3c2=O)[C@@H]1CCCO`, the max response was -1.05%.

As to `O=C(NCc1ccco1)C1CCCN1S(=O)(=O)c1ccccc1C(F)(F)F` (stereo unspecified), the max response is -2.95%.

As to `COc1ccc(S(=O)(=O)NCCCCOc2ccc(Cl)cc2)cc1`, the max response was -3.02%.

In the case of `CC(NC(=O)c1cccc2ccccc12)c1ccc2c(c1)CCCC2` (stereo unspecified), the max response is -1.47%.

For `O=C(Nc1nnc(Cc2ccccc2)s1)c1cnccn1`, the max response is 9.38%.

For the compound `COCc1cc(=O)n2[nH]c(C)c(-c3ccccc3)c2n1`, the max response is 1.24%.

As for `Cc1cccc(CSc2ccc(-c3cccs3)nn2)c1`, the max response is 35% (active).

On to `CC(=O)Nc1cccc(OCC(=O)/C=C2\N(C)c3ccccc3C2(C)C)c1`, for which the max response is 17%.

As for `CC(C)(C)NC(=O)c1ccc(Cn2cc(C(F)(F)F)ccc2=O)cc1`, the max response was -2.26%.

`CN1CCN(S(=O)(=O)c2cccc(C(=O)Nc3cccc(S(N)(=O)=O)c3)c2)CC1`: the max response was 5.45%.

In the case of `CC(/C=C/c1ccco1)=N/NC(=O)C1COc2ccccc2O1` (stereo unspecified), the max response is 7.66%.

For `Cc1cc(C)c(S(=O)(=O)N(C)CC(=O)NCC2CCCO2)c(C)c1` (stereo unspecified), the max response is -2.82%.

With `COc1ccc(OCC(=O)NCCS(=O)(=O)N2CCN(c3ccc(F)cc3)CC2)cc1`, the max response is 13.1%.

`O=C(O)c1ccc(OCC2CCCO2)cc1` (stereo unspecified): the max response was -2.17%.

Consider `COc1ccc(CCNc2nc(C)cc(C)n2)cc1OC`, for which the max response was -4.51%.

With `OC(CNCCc1ccc(Cl)cc1Cl)COc1ccccc1` (stereo unspecified), the max response was -1.8%.

Regarding `O=C(Nc1ncc([N+](=O)[O-])s1)C1COc2ccccc2O1` (stereo unspecified), the max response is 49.4% (active).

Consider `O=C(c1ccc(S(=O)(=O)N2CCCC2)cc1)N1CCN(c2ccccc2F)CC1`, for which the max response is -1.05%.

Regarding `Cc1cccc(C)c1NC(=O)C1(C)c2cccc[n+]2CC(=O)N1Cc1cccs1` (stereo unspecified), the max response is -1.89%.

Take `Cc1csc(SCC(=O)Nc2sccc2C#N)n1`: the max response was 2.13%.

`CC(=O)Nc1ccc(Nc2c([N+](=O)[O-])cc(S(C)(=O)=O)cc2[N+](=O)[O-])cc1`: the max response is -3.33%.

In the case of `COc1ccc(NS(=O)(=O)c2ccc(F)cc2F)cn1`, the max response is -4.72%.

Consider `CC1CCN(C(=O)c2ccc3c(c2)NC(=O)CN3)CC1`, for which the max response was -6.43%.

Consider `CC(C)N1CCC(NC(=O)Nc2ccccc2)CC1`, for which the max response is -2.49%.

As to `C=C(C)CNC(=S)Nc1ccc(S(=O)(=O)Nc2cnc3ccccc3n2)cc1`, the max response is -1.53%.

In the case of `Cc1ccc(NC(=O)NC(=O)N(C2CCCCC2)S(=O)(=O)c2ccccc2)cc1`, the max response is 40.9% (active).

For `Cc1ccc(-c2nn(C(C)(C)C)c3ncnc(N)c23)cc1`, the max response was -0.92%.

In the case of `Cc1c(C(=O)NCC(c2ccco2)N2CCCC2)oc2ccc(Cl)cc12` (stereo unspecified), the max response was 37.1% (active).

Take `Cc1ccc(NC(=O)COc2ccc(/C=N\NC(=O)c3cccnc3)cc2)cc1C`: the max response was 12.4%.

On to `CCn1c(SCC(=O)NC2CCCC2)nnc1-c1ccoc1C`, for which the max response was -1.45%.

In the case of `CC1(C)Oc2ccc3ccc(=O)oc3c2/C(=N/O)C1=O`, the max response was 7.27%.

In the case of `O=C(CCN1C(=O)C2C3CCC(C3)C2C1=O)Nc1ccc(Cl)cc1Cl` (stereo unspecified), the max response is 3.53%.

For the compound `Cn1c(=O)c2c(nc(NCCc3ccccc3)n2Cc2ccccc2)n(C)c1=O`, the max response was -1.53%.

In the case of `O=C(NCCNc1ccc([N+](=O)[O-])cc1Cl)c1ccccc1F`, the max response is 12.9%.

`CC(C)(COC(=O)Nc1ccccc1)COC(=O)Nc1ccccc1`: the max response was 19% (active).

Regarding `CC(=O)N/C(=N/c1nc(C)cc(C)n1)Nc1ccc(F)cc1F`, the max response is -4.27%.

As to `O=C(Nc1ccccc1C(F)(F)F)c1cc(-c2ccc(O)cc2)on1`, the max response is 37.9% (active).

As to `NC(=O)c1ccsc1NC(=O)c1ccco1`, the max response was 12.2%.

For the compound `Cc1ccc(-c2nnc(SC(C)C#N)n2N)cc1` (stereo unspecified), the max response is 5.06%.

Take `CC(C)n1c(NCc2c[nH]c3ccccc23)nc2ccccc21`: the max response was 5.28%.

As to `O=C1c2cccc(OCC(=O)N3N=C(c4cccs4)CC3c3ccc(F)cc3)c2CCN1Cc1ccccc1` (stereo unspecified), the max response was 4.05%.

For `Cc1cc(/C=C(/C#N)C(=O)Nc2ccc(Cl)cc2)c(C)n1-c1cccnc1`, the max response is 1.53%.

Regarding `CCOc1ccc(OCC)c(NC(=O)CCS(=O)(=O)c2ccc(C)cc2)c1`, the max response is -3.4%.

As to `Cc1noc(C)c1/C=N/Nc1ccc2ccccc2n1`, the max response was 39.1% (active).

Take `COc1cc(/C=N\Nc2ccc([N+](=O)[O-])cn2)ccc1OCC(=O)O`: the max response was 15.7%.

Regarding `CCOC(=O)CCCN1CC(O)=C(c2nc3ccccc3s2)C1=N`, the max response was 6.59%.
